# Records with an inconclusive call do not appear. Entries that show only a call come without a potency. The source made the active and inactive calls. Unless noted, the call rests on the fitted dose curve; in most records, active means well fitted curve in the direction sought with a large enough effect; inconclusive means small, poorly fitted or top-dose-only effect, or another doubt; inactive means no such curve, though single readings can be large; an effect the other way counts as inactive or inconclusive.
# Key:
# [1] = molecular target: Mitogen-activated protein kinase 10 (Mus musculus) (UniProt Q61831); assay: JNK3 AlphaScreen Assay (AID 530; active means well fitted curve in either direction with a large enough effect, not every such curve was filed as active;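 further: kinase came from lysate of stimulated human HepG2 cells; signal reports phosphorylation of biotinylated GST-cJun 1-79 at Ser73 with 10 µM ATP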); conditions: JNK3 lysate, c-Jun phosphorylation; series mostly up to 57.1 µM
# Procedure, shortened: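 Phosphorylation of biotinylated GST-cJun(1-79) at Ser73 is measured by AlphaScreen proximity luminescence. Enzyme is JNK3 in HepG2 lysates activated with interleukin-1beta and tumor necrosis factor alpha; ATP is 10 uM final.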
# [2] = molecular target: Cytochrome P450 3A4 (Homo sapiens) (UniProt P08684); assay: qHTS Assay for Inhibitors and Substrates of Cytochrome P450 3A4 (AID 884); conditions: recombinant CYP3A4, Luciferin-PPXE luminescence; series mostly up to 57.1 µM; further: nearly all actives have a fitted effect of over 50% in size; further: potency means the concentration at half of the fitted maximal effect
# Cytochrome P450 3A4 (Homo sapiens), sequence (P08684 whole entry, looked up): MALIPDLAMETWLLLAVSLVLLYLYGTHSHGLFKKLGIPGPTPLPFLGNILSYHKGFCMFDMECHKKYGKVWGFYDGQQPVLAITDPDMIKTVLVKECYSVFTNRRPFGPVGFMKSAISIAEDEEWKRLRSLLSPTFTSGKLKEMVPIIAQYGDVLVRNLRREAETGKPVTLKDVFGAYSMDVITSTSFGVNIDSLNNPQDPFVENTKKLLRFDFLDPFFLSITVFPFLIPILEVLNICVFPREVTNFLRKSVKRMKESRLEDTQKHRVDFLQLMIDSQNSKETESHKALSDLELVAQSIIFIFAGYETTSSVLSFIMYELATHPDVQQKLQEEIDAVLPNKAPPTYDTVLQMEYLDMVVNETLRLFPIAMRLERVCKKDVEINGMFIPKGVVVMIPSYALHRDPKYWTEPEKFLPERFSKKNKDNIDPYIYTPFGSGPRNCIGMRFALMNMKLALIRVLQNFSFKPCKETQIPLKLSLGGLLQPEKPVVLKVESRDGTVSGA
# Procedure, shortened: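 Luminescent readout of luciferin produced by CYP3A4 (20 nM) dealkylation of Luciferin-PPXE, 25 uM (its KM). NADPH-driven reaction ran 60 min at RT after 10 min compound preincubation; data scaled to 57 uM ketoconazole as 100% inhibition.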
# [3] = molecular target: Cytochrome P450 3A4 (Homo sapiens) (UniProt P08684); assay: qHTS Assay for Activators of Cytochrome P450 3A4 (AID 885); conditions: recombinant CYP3A4, Luciferin-PPXE luminescence, 60 min; series mostly up to 57.1 µM; further: nearly all actives have a fitted effect of over 65% in size
# Procedure, shortened: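 CYP3A4 activity: Luciferin-PPXE O-dealkylation, 25uM substrate, 200mM KPO4, RT throughout. Read-out is luciferase luminescence; higher values reflect activation.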
SMILES,outcome [1],Potency [2],Potency [3]
COC(=O)[C@@H]1C[C@@]1(C)[C@@H](NC(=O)OCc1ccccc1)c1ccccc1,inactive,25.1 µM (active),inactive
COC(=O)c1ccc(C(NC(=O)OCc2ccccc2)/C(=C/[C@@H](C)C(=O)NCc2ccc(S(C)(=O)=O)cc2)c2cccnc2)cc1 (stereo partly specified),inactive,2 µM (active),inactive
CC(Cc1ccccc1)C(=O)Nc1ccccc1 (stereo unspecified),inactive,inactive,
CCCC[C@@H]1C[C@H]1[C@@H](NP(=O)(c1ccccc1)c1ccccc1)c1ccccc1OC,inactive,3.98 µM (active),inactive
COC(=O)c1ccc(C(NC(=O)OCc2ccccc2)/C(F)=C/[C@@H](C)C(=O)NCc2cc(C)on2)cc1 (stereo partly specified),inactive,2.51 µM (active),inactive
CNC(=O)[C@@H]1C[C@H]1[C@@H](NC(=O)OCc1ccccc1)c1ccccc1,inactive,12.6 µM (active),inactive
COC(=O)c1ccc(C(NC(=O)OCc2ccccc2)/C(C)=C/[C@@H](C)C(=O)N[C@@H](CO)Cc2ccccc2)cc1 (stereo partly specified),inactive,3.16 µM (active),inactive
CCCCNC(=O)C(c1ccc(OCC(=O)OC)c(C(=O)OC)c1)N(Cc1ccccn1)C(=O)CCCCCN1C(=O)NC(c2ccc(-c3ccccc3)cc2)C(C(=O)OCc2ccccc2)=C1C (stereo unspecified),inactive,7.94 µM (active),inactive
COC(=O)[C@@H]1C[C@H]1[C@@H](NC(=O)c1ccc(Br)cc1)c1ccccc1,inactive,25.1 µM (active),inactive
COC(=O)N1[C@H](Cc2ccccc2)C=C[C@]1(C)C(=O)NCc1ccccn1,inactive,7.94 µM (active),inactive
COC(=O)c1ccc(C(NC(=O)OCc2ccccc2)/C(=C/[C@@H](C)C(=O)NCCc2c[nH]c3ccccc23)c2cccnc2)cc1 (stereo partly specified),inactive,1.58 µM (active),inactive
CC(=O)N1[C@H](Cc2ccccc2)C=C[C@]1(C)C(=O)NCCN1CCOCC1,inactive,15.8 µM (active),inactive
CCCCCCN(C(=O)CCCCCN1C(=O)NC(c2ccc(-c3ccccc3)cc2)C(C(=O)OCc2ccccc2)=C1C)C(C(=O)NCCCC)c1ccc(O)c(C(=O)OC)c1 (stereo unspecified),inactive,10 µM (active),inactive
C[C@]1(C(=O)NCc2cc(F)cc(C(F)(F)F)c2)C=C[C@@H](Cc2ccccc2)N1C(=O)c1ccccc1,inactive,2 µM (active),inactive
COC(=O)c1ccc(C(NC(=O)OCc2ccccc2)/C(F)=C/[C@@H](C)C(=O)NCc2nc3ccccc3s2)cc1 (stereo partly specified),inactive,7.94 µM (active),inactive
CCC[C@@H]1C[C@@]1(CCC)[C@@H](NP(=O)(c1ccccc1)c1ccccc1)c1ccc(C(=O)OC)cc1,inactive,3.16 µM (active),inactive
COC(=O)c1ccc(C(NC(=O)OCc2ccccc2)/C(=C/[C@@H](C)C(=O)NCc2ccc(-c3ccccc3)cc2)c2cccnc2)cc1 (stereo partly specified),inactive,0.794 µM (active),inactive
COC(=O)c1ccc(C(NC(=O)OCc2ccccc2)/C(C)=C/[C@@H](C)C(=O)NC2CCCCC2)cc1 (stereo partly specified),inactive,2 µM (active),inactive
COC(=O)c1ccc(C(NC(=O)OCc2ccccc2)/C(C)=C/[C@@H](C)C(=O)NCc2cc(F)cc(F)c2)cc1 (stereo partly specified),inactive,3.16 µM (active),inactive
COC(=O)c1ccc(C(/C=C/[C@@H](C)C(=O)N[C@H](C)CO)NC(=O)OCc2ccccc2)cc1 (stereo partly specified),inactive,15.8 µM (active),inactive
COC(=O)c1ccc(C(NC(=O)OCc2ccccc2)/C(=C/[C@@H](C)C(=O)NCc2cc(C)n(C)n2)c2cccnc2)cc1 (stereo partly specified),inactive,inactive,
CC(C)(C)NC(=O)C(c1ccc(I)cc1)N(CCN1CCOCC1)C(=O)CCCNC(=O)c1ccccc1 (stereo unspecified),inactive,3.98 µM (active),inactive
CC(=O)N1CC=CC1(CC(C)C)C(=O)NCc1cc(F)cc(C(F)(F)F)c1 (stereo unspecified),inactive,12.6 µM (active),inactive
CCCCCCN(C(=O)CCCCCN1C(=O)NC(c2ccc3ccccc3c2)C(C(=O)OCc2ccccc2)=C1C)C(C(=O)NCCCC)c1ccc(OCC(=O)OC)c(C(=O)OC)c1 (stereo unspecified),inactive,2.51 µM (active),inactive
CC(C)CC1(C(=O)O)C=CCN1C(=O)c1ccccc1 (stereo unspecified),inactive,inactive,
COC(=O)c1ccc(C(NC(=O)OCc2ccccc2)/C(=C/[C@@H](C)C(=O)NCc2ccc(C)o2)c2cccnc2)cc1 (stereo partly specified),inactive,15.8 µM (active),inactive
CC(C)CC1(C(=O)NCCN2CCOCC2)C=CCN1C(=O)c1ccccc1 (stereo unspecified),inactive,12.6 µM (active),inactive
COC(=O)c1ccc(C(NC(=O)OCc2ccccc2)/C(C)=C/[C@@H](C)C(=O)NCc2nc3ccccc3s2)cc1 (stereo partly specified),inactive,3.98 µM (active),inactive

SMILES,outcome [1],Potency [2],Potency [3]
CNC(=O)C1(CC(C)C)C=CCN1C(C)=O (stereo unspecified),inactive,inactive,
COC(=O)c1ccc(C(NC(=O)OCc2ccccc2)/C(=C/[C@@H](C)C(=O)NCc2ccc(OC)c(OC)c2)c2cccnc2)cc1 (stereo partly specified),inactive,3.16 µM (active),inactive
CC1(C(=O)NCCCNc2ncc(C(F)(F)F)cc2Cl)C=CC2(CCCCC2)N1C(=O)c1ccccc1 (stereo unspecified),inactive,7.94 µM (active),inactive
COC(=O)c1ccc(C(NC(=O)OCc2ccccc2)/C(F)=C/[C@@H](C)C(=O)NCc2cccnc2)cc1 (stereo partly specified),inactive,1.26 µM (active),inactive
CCCCCCN(C(=O)CCCCCN1C(=O)NC(c2ccccc2-c2ccccc2)C(C(=O)OCc2ccccc2)=C1C)C(C(=O)NCCCC)c1ccc(OCC(=O)OC)c(C(=O)OC)c1 (stereo unspecified),inactive,6.31 µM (active),inactive
COC(=O)c1ccc(C(NC(=O)OCc2ccccc2)/C(F)=C/[C@@H](C)C(=O)NCCO)cc1 (stereo partly specified),inactive,15.8 µM (active),inactive
CCCCCCN(C(=O)CCCCCN1C(=O)NC(c2ccc(C(C)(C)C)cc2)C(C(=O)OCc2ccccc2)=C1C)C(C(=O)NCCCC)c1ccc(OCC(=O)OC)c(C(=O)OC)c1 (stereo unspecified),inactive,1.26 µM (active),inactive
COC(=O)[C@@]1(C)C=C[C@@H](Cc2ccccc2)N1C,inactive,12.6 µM (active),inactive
COC(=O)c1ccc(C(NC(=O)OCc2ccccc2)/C(C)=C/[C@@H](C)C(=O)N2CCN(C)CC2)cc1 (stereo partly specified),inactive,1.26 µM (active),inactive
CCCCNC(=O)C(c1ccc(OCC(=O)OC)c(C(=O)OC)c1)N(CCc1ccccc1)C(=O)CCCCCN1C(=O)NC(c2ccc(-c3ccccc3)cc2)C(C(=O)OCc2ccccc2)=C1C (stereo unspecified),inactive,5.01 µM (active),inactive
CCCCCCN(C(=O)CCCCCN1C(=O)NC(c2ccc(Cl)cc2)C(C(=O)OCc2ccccc2)=C1C)C(C(=O)NCCCC)c1ccc(OCC(=O)OC)c(C(=O)OC)c1 (stereo unspecified),inactive,3.16 µM (active),inactive
CCCCNC(=O)C(c1ccc(OCC(=O)OC)c(C(=O)OC)c1)N(Cc1ccccc1)C(=O)CCCCCN1C(=O)NC(c2ccc(-c3ccccc3)cc2)C(C(=O)OCc2ccccc2)=C1C (stereo unspecified),inactive,5.01 µM (active),inactive
CC(C)NC(=O)[C@@H]1C[C@@]1(C)[C@@H](NC(=O)OCc1ccccc1)c1ccccc1,inactive,10 µM (active),inactive
CC1(C(=O)NCCN2CCOCC2)C=CC2(CCCCC2)N1C(=O)c1ccccc1 (stereo unspecified),inactive,7.94 µM (active),inactive
COC(=O)c1ccc(C(NC(=O)OCc2ccccc2)/C(I)=C/[C@@H](C)C(=O)NCc2ccc(C)o2)cc1 (stereo partly specified),inactive,10 µM (active),inactive
C[C@]1(C(=O)NCCc2c[nH]c3ccccc23)C=C[C@@H](Cc2ccccc2)N1C(=O)c1ccccc1,inactive,1.58 µM (active),inactive
CC(=O)N1[C@H](C)C=C[C@]1(Cc1ccccc1)C(=O)NCc1ccc(C)o1,inactive,5.01 µM (active),inactive
COC(=O)c1ccc(C(NC(=O)OCc2ccccc2)/C(F)=C/[C@@H](C)C(=O)NCCc2c[nH]c3ccc(OC)cc23)cc1 (stereo partly specified),inactive,1.26 µM (active),inactive
C[C@H](NC(=O)[C@@H]1C[C@H]1[C@@H](NC(=O)OCc1ccccc1)c1ccccc1)c1ccccc1,inactive,12.6 µM (active),inactive
COC(=O)c1ccc(C(NC(=O)OCc2ccccc2)/C(=C/[C@@H](C)C(=O)NCC2CC2)c2cccnc2)cc1 (stereo partly specified),inactive,2 µM (active),inactive
COC(=O)c1ccc(C(NC(=O)OCc2ccccc2)/C(C)=C/[C@@H](C)C(=O)NCc2cc(C)on2)cc1 (stereo partly specified),inactive,2 µM (active),inactive
CCCCCCN(C(=O)CCCCCN1C(=O)NC(C2CCCCC2)C(C(=O)OCc2ccccc2)=C1C)C(C(=O)NCCCC)c1ccc(OCC(=O)OC)c(C(=O)OC)c1 (stereo unspecified),inactive,3.16 µM (active),inactive
COC(=O)c1ccc(C(NC(=O)OCc2ccccc2)/C(F)=C/[C@@H](C)C(=O)Nc2ccc(OC)cc2)cc1 (stereo partly specified),inactive,2 µM (active),inactive
CC(=O)N1CC=CC1(CC(C)C)C(=O)NCCc1c[nH]c2ccccc12 (stereo unspecified),inactive,3.98 µM (active),inactive
COC(=O)c1ccc(C(NC(=O)OCc2ccccc2)/C(F)=C/[C@@H](C)C(=O)NCc2cc(F)cc(F)c2)cc1 (stereo partly specified),inactive,3.98 µM (active),inactive
CCC[C@@H]1C[C@@]1(CCC)[C@@H](NC(=O)Oc1ccccc1)c1ccc(C(=O)OC)cc1,inactive,15.8 µM (active),inactive
CN(C)C(=O)[C@]1(C)C[C@H]1[C@H](NC(=O)CNC(=O)[C@@H]1CCCN1C(=O)[C@]1(C)C[C@H]1[C@H](NC(=O)OCc1ccccc1)c1ccccc1)c1ccccc1,inactive,0.398 µM (active),inactive

# Source: PubChem BioAssay (NCATS)
